Screens deposited in PubChem BioAssay by several laboratories.
Hits are enriched below; roughly 1.9% of the tested compounds scored in any of these assays.
DSG3 Ab inh: inhibitors of pemphigus antibody binding to DSG3, primary screen, biochemical, bead-based, flow cytometry, scFv-GFP. Desmoglein-3 (Homo sapiens), P32926. DSG3-coupled beads, scFv-anti-DSG3-GFP binding; stronger effect = lower value. binding (percent of control), % at 10 µM. 310,000 tested, 0.48% active. AID 588358, 2011;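 active = binding more than 3 SD below its plate's average and above zero; inconclusive = below that plate limit but binding exactly zero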;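 note: hits lower antibody fragment binding to DSG3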
Vif inh: HIV Vif self-association inhibitors, primary screen, imaging, HEK293T, single point; 340,000 tested, 0.35% active; HEK293T cells, Vif self-association by quenched fluorescence, 24 h; inhibition, % at 7.49 µM; in the data active = inhibition above about 50%, passing the limit was not always enough; inconclusive = no clear call, values can overlap the other calls; inactive = below about 31%
Glyco luc inh: increase of ERlucT glycosylation luciferase signal, primary screen, N-linked glycosylation inhibitor project, D54 ERlucT cells, luminescence, set 2; D54 ERlucT glycosylation luciferase reporter, 24 h; percent of 100 nM tunicamycin response; reporter increase, % at 12.5 µM; 360,000 tested, 0.23% active;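 active = mean luciferase reporter signal, scaled so untreated is 0 and the glycosylation-blocking control 100, at or above a set limit in every replicate; inconclusive = mean reaches the limit but not every replicate does; inactive = mean below the limit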;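 note: luciferase carries N-glycosylation sites so blocking glycosylation raises the light; 0% = median of neutral control wells and 100% = median of 100 nM tunicamycin wells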
ATG4B inh: ATG4B protease inhibitors, primary screen, biochemical, fluorescence, uHTS. 340,000 tested, 0.51% active. ATG4B cleavage of LC3-PLA2, NBD-HPC fluorescence, 1 h. AID 504462, 2011. inhibition, % at 8.33 µM. Cysteine protease ATG4B (Homo sapiens), Q9Y4P1; in the data active = inhibition above about 40%
Target sequence (Q9Y4P1 whole entry, looked up): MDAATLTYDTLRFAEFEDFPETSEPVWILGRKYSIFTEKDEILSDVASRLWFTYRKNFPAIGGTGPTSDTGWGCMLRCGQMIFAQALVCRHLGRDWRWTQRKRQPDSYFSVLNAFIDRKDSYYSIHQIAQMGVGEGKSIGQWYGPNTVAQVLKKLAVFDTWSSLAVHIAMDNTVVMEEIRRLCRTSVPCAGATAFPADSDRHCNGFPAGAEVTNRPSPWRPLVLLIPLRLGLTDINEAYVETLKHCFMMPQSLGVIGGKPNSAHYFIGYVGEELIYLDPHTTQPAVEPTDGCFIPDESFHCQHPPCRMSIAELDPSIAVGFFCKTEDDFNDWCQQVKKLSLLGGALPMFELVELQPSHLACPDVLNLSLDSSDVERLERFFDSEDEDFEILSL
CaV13 ICDI inh: Disruptors of the CACNA1D IQ motif to Ca2+-dependent inactivation inhibitor domain association, primary screening, Förster resonance energy transfer in intact living …. 340,000 tested, 0.098% active. AID 743397. inhibition, % at 12.3 µM. HEK cells, CFP/YFP FRET ICDI-IQ, plate reader, 10 min; percent FRET-ratio fall versus neutral wells;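 active = mean replicate inhibition of at least 30% and at least 1% of replicates passing that level; inconclusive = only one of the two criteria is met; inactive = neither criterion is met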;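 note: 0% = median of the neutral control wells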
NSD2 HMT inh: NSD2 histone methyltransferase inhibitors, primary screen, biochemical, AlphaScreen, single concentration, set 2; Histone-lysine N-methyltransferase NSD2 (Homo sapiens), O96028; 310,000 tested, 0.54% active; NSD2 peptide methylation, 120 min; inhibition, % at 12.5 µM; in the data active = inhibition above about 50%
Alpha artifact: AlphaScreen signal interference with preloaded methylated product, dose response, artefact control for NSD2 inhibitor project, biochemical, cherry-picked samples; shares compounds with NSD2 HMT inh; AlphaScreen artifact counterscreen, preloaded methylated H4 peptide; AC35, µM (series often up to 10 µM), for the others: top-dose activity change, negative = signal loss; 1,500 tested, 9.4% active; call rule not given here
Numbers without * were called inactive; u = inconclusive; x = not tested or not shown.

SMILES | DSG3 Ab inh | Vif inh | Glyco luc inh | ATG4B inh | CaV13 ICDI inh | NSD2 HMT inh | Alpha artifact
C=CCOCC(O)Cn1c(N2CCCC2)nc2c1c(=O)n(C)c(=O)n2C (stereo not drawn) | 114 | 13 | 0 | -9 | -4 | 53* | 0%
COc1cc2c(oc(=O)c3cc(C)cc(OC)c32)c2c(C3OC(C)C(O)C(C)(O)C3O)ccc(O)c12 (stereo not drawn) | 86 | 10 | -2 | -4 | -7 | 86* | -2%
COc1ccc(CN(C(=O)CN2C(=O)NC3(CCC(C)CC3)C2=O)C(C)Cc2cccs2)cc1 (stereo not drawn) | 101 | 0 | 0 | -17 | -6 | 55* | -7%
CCCCNC(=O)C1(C)CCN1C(=O)Cc1cccc2ccccc12 (stereo not drawn) | x | -10 | -1 | x | -5 | 2 | x
COc1cccc(N2CCN(C(=O)c3cc4ccc(OC)cc4[nH]3)CC2)c1 | 95 | -5 | -1 | -6 | -4 | -1 | x
CCOCC(=O)Nc1nnc(SCCOC)s1 | 99 | 14 | 3 | -1 | -6 | -1 | x
O=C(Nc1cccc(C(F)(F)F)c1)c1cc(-c2ccco2)on1 | 110 | 9 | 1 | 3 | -2 | 92* | -2%
Cc1cc(C)cc(NC(=O)NCc2c(-c3ccccc3)noc2C)c1 | 112 | 17 | -1 | 17 | -5 | -1 | x
C[C@H]1CN([C@@H](C)CO)S(=O)(=O)c2ccc(Br)cc2O[C@H]1CN(C)C(=O)C1CCC1 | 109 | x | -3 | x | -3 | x | x
COc1ccc(-c2csc(NC(=O)c3cccc(N4C(=O)CCC4=O)c3)n2)cc1OC | 101 | -6 | -4 | -20 | -15 | -3 | x
NC(=O)c1ccc(-n2nnnc2SCC(=O)c2ccc(O)c(O)c2)cc1 | 94 | -3 | 0 | 24 | -2 | 89* | -5%
Cc1cccc2sc(NC(=O)C3CCN(C(=O)c4ccco4)CC3)nc12 | 118 | -10 | 3 | -18 | -4 | x | x
Cc1oc(-c2cccs2)nc1CN1CCN(CCC(C)C)C(CCO)C1 (stereo not drawn) | 106 | 8 | 0 | -4 | -6 | -1 | x
CC(=O)Nc1ccc(C(=O)N/N=C/C2CC3C=CC2C3)cc1 (stereo not drawn) | 99 | 4 | 1 | -3 | -4 | 46 | x
Nc1nc(COC(=O)c2ccco2)nc(Nc2ccccc2)n1 | 100 | -13 | 1 | x | -4 | 53* | -3%
Cc1cc(C=O)c(C)n1-c1cc(C(=O)O)cc(C(=O)O)c1 | 104 | -1 | 1 | -9 | -7 | 84* | -5%
CCN(CCN(C)C)C(=O)Cn1ncc2c1-c1cc(C)ccc1OC2 | 98 | -5 | 1 | 0 | 2 | x | x
Cn1c(NC(=O)c2ccccc2)cc(=O)n(C)c1=O | 91 | 3 | 2 | -2 | -5 | x | x
COc1cccc(C2Nc3c(F)cc(Br)cc3C3C=CCC32)c1OC (stereo not drawn) | 90 | -18 | -1 | 5 | -8 | 1 | x
CC(=O)Nc1ccc(C(=O)OCC(=O)/C(C#N)=C(\C)N)cc1 | 98 | -3 | 1 | -7 | -2 | 74* | -4%
CCN1CCCC1CNC(=O)c1ccc2c(c1)N(Cc1ccccc1F)C(=O)c1ccccc1S2(=O)=O (stereo not drawn) | x | 8 | -3 | 3 | -3 | 15 | x
Cc1cccc(N=C2NC(=O)/C(=C/c3cccn3C)S2)c1C | 107 | -3 | -3 | 18 | -15 | 17 | x
Cc1ccc(NC(=O)CCN2CCN(C/C=C/c3ccccc3)CC2)cc1C | 100 | x | 1 | -1 | -4 | 64* | -14%
Brc1ccc(-c2cn3nc4c(nc3n2)CCCC4)cc1 | 108 | x | -17 | -9 | 1 | 3 | x
Cc1ccc(NS(=O)(=O)c2cc(Br)cnc2N)c(Cl)c1 | 112 | -8 | -1 | 8 | -15 | x | x
SMILES | DSG3 Ab inh | Vif inh | Glyco luc inh | ATG4B inh | CaV13 ICDI inh | NSD2 HMT inh | Alpha artifact
NC1=C(Br)C(=O)c2ccccc2C1=O | 97 | 10 | -11 | -7 | -14 | 57* | -4%
CCN(CC)CCCNc1nc(-n2nc(C)cc2C)nc2sc3c(c12)CC(C)(C)OC3 | 107 | -3 | -4 | -3 | -5 | 76* | -5%
CCc1ccc(NC(=O)c2cc(-c3ccc4c(c3)OCO4)on2)cc1 | 105 | -9 | -1 | -4 | -2 | 87* | 1%
CC(=O)Nc1ccccc1OCC(=O)NC(C)c1ccccc1 (stereo not drawn) | 82 | -3 | 3 | -17 | 7 | -3 | x
CCOc1c(O)ccc(/C=C2\SC(=S)NC2=O)c1[N+](=O)[O-] | 102 | -4 | 2 | 5 | -5 | 53* | -5%
CN(Cc1c(O)ccc2c1oc(=O)c1ccccc12)C1CCCCC1 | 99 | 1 | 4 | -4 | -4 | 75* | 2%
O=C(Nc1cc(C(F)(F)F)ccc1N1CCCC1)C1CC(=O)N(Cc2ccccc2)C1 (stereo not drawn) | 102 | x | 2 | x | -11 | 56* | -1%
COc1cc(/C=C(\C#N)c2ccccn2)ccc1OCC(=O)Nc1c(Cl)cccc1Cl | 117 | -7 | 0 | 12 | -3 | -1 | x
Cc1cccc(Nc2nnc(-c3ccc(N4CCOCC4)c([N+](=O)[O-])c3)c3ccccc23)c1 | 88 | -9 | -13 | -10 | -1 | 53* | -10%
CCn1cc(/C=N\NC(=O)C2(C)CC2(Cl)Cl)c(C)n1 (stereo not drawn) | 121 | 4 | 1 | -1 | -10 | 63* | 2%
CCOc1ccccc1N=Nc1c(C)[nH]n(-c2ccccc2)c1=O | 101 | -3 | 2 | 5 | x | x | x
COc1ccc(CCNC(=O)CN2C(=O)C(=O)N(C3CCCC3)C2=O)cc1OC | 90 | -3 | 0 | -41 | -3 | 55* | 0%
O=C(Cc1cccs1)Nc1ccccc1 | 87 | 2 | 1 | 5 | -1 | -3 | x
